# Measured values from PubChem BioAssay AID1347423 (Functional Genomics Laboratory (NCATS/FGL), 2020).
# In all, about 52,000 sequences went through this assay and about 210 (0.4%) were called active. This excerpt belongs to a sample that is enriched for actives. A number with no mark means an inactive call.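 Rule for the calls: active = gene whose silencing raises cell survival under the drug, median off-target-corrected z-score across its silencing RNAs 2 or more; inactive = the rest.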
# Assay: Resistance to Poly (ADP-Ribose) Polymerase inhibitor: Gene Identification via Genome-wide siRNA Screen
# Conditions: mouse BRCA2 R2336H ES cells, olaparib, CellTiter-Glo viability; active compounds read high
# Description: The role of Poly (ADP-Ribose) Polymerase (PARP) proteins in DNA repair has been elegantly utilized for the synthetic lethality-based treatment of BRCA-deficient tumors by PARP inhibitors. PARP inhibitors are now being used for treatment of BRCA-deficient breast and ovarian cancers. […] While several mechanisms of drug resistance have been identified, majority of these tumors develop drug resistance due to unknown causes. To identified novel regulators of chemo-resistance in BRCA2-mutated cells, we performed a genome wide siRNA library screen. We have found ES cells expressing a hypomorphic allele of BRCA2 to be hypersensitive to PAPP inhibitors (such as olaparib). We used ES cells expressing a mutant allele of BRCA2 that has a single amino acid substitution at position 2336 (arginine to histidine, R2336H). The screen was conducted using an Ambion (Thermo) Silencer Mouse Genome siRNA collection. The library targets 17,575 mouse genes with 3 siRNAs per gene. TET2 (E130014J05Rik) was identified as a top candidate.
# Transfections were performed in 384 well plates (Corning 3707). Plates were coated with 0.1% gelatin in H2O overnight at ambient temperature. Gelatin solution was aspirated (BioTek EL406) and siRNAs were printed using a Bravo VPrep liquid handler integrated within a BioCel automation platform (Agilent). Cell viability was measured using CellTiter Glo (Promega). For transfections, […] of serum free media containing Lipofectamine RNAiMax […] was added to wells containing siRNA (0.8pmol). Lipid and siRNA were allowed to complex for 45 min at ambient temperature before addition of 1000 cells in DMEM, 30% FBS to yield final transfection mixtures containing 20 nM siRNA in DMEM, 15% FBS. PARPi (olaparib, AZD2281) was added 48 h post-transfection (500 nM) and viability (CellTiter Glo, Promega) was assayed 72 h later on a PerkinElmer Envision 2104 Multilabel plate reader. Ambion Silencer Select Negative Control #2 was incorporated on all screening plates (16 wells) and the median negative control value on each plate was used for normalization. An siRNA targeting Trp53 was used as a positive control. This control yielded a median protective effect of ~1.9 fold versus negative control throughout the screen. The median absolute deviation (MAD) based z-score was calculated for each siRNA. Genes were then ranked by taking the median value for all siRNAs tested against a given gene. Scores were also adjusted for seed-based off-target effects to help deprioritize likely false positives.
row,Sequence,z-score
1,GGGACUUUUUUUGAAUCCUTT against Ndrg3,0.835
2,GCCUUUUAGCUGUUCAGGATT against AI451557,-1.18
3,GCCUGCUCUUGAAGGAUAATT against Ptpn9,1.13 (active)
4,CCAUCAAGAGGUAUAAUCUTT against A930017E24Rik,-2.24
5,GGGACUUUCAUAAUGCCAGTT against Snip1,0.733
6,GGUGAUAGUCCACGAGGUUTT against Mbc2,-1.31
7,GGAGCAAAUCCAGAGCAACTT against Actr8,2.88 (active)
8,GGAAAUUUCUUAGCACGAATT against Ppp4r1,0.667
9,GGAGGAAGAAACAGAACCATT against A930021G21Rik,-2.36
10,GGAAAAUUGAGAUUUCUGCTT against 1110003E01Rik,1.52
11,GGAGACAGUAAUAGCUCAUTT against Trp53bp1,2.14 (active)
12,GGCUUAUCAGUCCAUGAAGTT against BC022224,1.93
13,CCUGGCUAAUGACUAGCUCTT against D730046L02Rik,-0.501
14,GCAAGAGUCUGCUACGACATT against Opn1sw,0.0796
15,GGCAAAAGUGGUUAUUGAATT against Itga6,3.02 (active)
16,CGAUAAUUUGGCUAAGUAUTT against Pip5k3,0.0345
17,CCACCAUCAAAUAUAACUATT against 9930021J03Rik,0.126
18,GGUGAUCUUCAAAUUGGAGTT against Zfp90,-0.401
19,GGAUCCAAGUUCCUGGCUCTT against A330096I21Rik,-0.601
20,GCAAGAUUCAGAGUGCAGCTT against 4932441K18,-0.922
21,CCUUGGGACUGACUGUAAGTT against A230072I16Rik,2.25
22,GGGAUGUAUUAGUGAAAGGTT against Dm15,-0.213
23,CCUCCGUUUGAUGACUCAATT against Tcte3,0.671

row,Sequence,z-score
1,GGUGUGCAUCAAGCGACUGTT against Cacng6,1.29
2,GGCUUGGAAGGAUUAGAAGTT against 4930418G15Rik,-0.344
3,GGAAGAUGUCCAAACCCGCTT against Tm4sf7,0.167
4,CCCUCGAUCCUUUUCACCUTT against Gja4,1.09
5,GGUCACGUGCAGUUAUAUCTT against Rab32,0.0398
6,GGAGUCAAGUCCACAUACATT against Usp47,-0.927 (active)
7,GCCUUACUCUCUCAGUCCUTT against D930018N13,-1.82
8,GGUCGACUUAAGAUAAUAATT against Itgb6,1.94 (active)
9,GACUAGAACAACAGAAAGUTT against Vax2,1.24
10,CCUUGAAAUACUGAGUGACTT against AU067695,1.17
11,CCUAUGCUAUGUAGUUUAATT against Adam21,0.555 (active)
12,GGCAUAACUGAUCAUACGCTT against Foxp3,1.06
13,GGCAGCGCAAUGGAUUAGUTT against Chrng,1.99 (active)
14,GGAGACGUGUCUGAAAGACTT against Glp2r,-0.752
15,GGAUCCAAGCAUUAUAGUGTT against LOC229512,-0.425
16,CGUAUCAAACAGGAAAUGGTT against Arid5b,1.02
17,CGUUUGCUCUAAAGCCAGGTT against BC004728,1.02
18,GAGAAUCCAGAACUCCAAUTT against Olfr952,-0.963
19,GAGCCUUCUAAGUCUGCACTT against Hist1h2bb,0.996
20,GCCUAAAAAAUCUCUGUGATT against Zswim3,-1.39
21,GGAUCUGAAGGAAUACUUUTT against 2400010G15Rik,2.14 (active)
22,GGACAGUGUUUACAAACUUTT against Fbxw7,0.328
23,GGCUCUCUUAGUUGUAUCATT against Mrpl35,-1.03

row,Sequence,z-score
1,GGCUCCUUAAAGAUAUGUUTT against Nsmaf,0.332
2,GGCAUUCAAAAGGUAAAAUTT against Grid2,2.35 (active)
3,CCUUCUGGCCCAGACGAUUTT against Pxmp2,-0.173
4,GCCUCUGAGUUGCAUGAGUTT against Ppp2r5b,2.37 (active)
5,CGAGGUGACCUACAAGAUUTT against AI481750,0.982
6,CCAUGCAUCUAAGUCUCGATT against Trpm3,1.35
7,CGAGGGAUAAGAGUCUACGTT against D4Bwg1540e,-0.0629
8,GGGCUAUUAAAUGAUUUCATT against Pax1,-0.101
9,GGGAGCUCCAUUUAAAUUATT against A230103N10Rik,0.137
10,GGACAAGAACUACAUUGAGTT against Eefsec,2.12
11,CCAUGGAGAAUCAUGACAGTT against Slfn1,0.281
12,CCCUAAAACCAAAUGUACATT against E130014J05Rik,6.23 (active)
13,GGGACCAAGCAGGUAAAAATT against Kif3a,4.17 (active)
14,GGUGGGAAUGGGAAUCAGUTT against Akr1e1,1.57
15,GGUGGUCUGGUUCAAGGAUTT against Mylk,-0.558
16,CGAUGAUUCCAAGUUUGGCTT against Pinx1,-0.772
17,CGGACUCCUGACAUUAUAATT against Cd33,0.735
18,GGUACUCGGUUAUCAUGAATT against Olfr1403,1.39
19,GGAACAGGACUUUUGAUAATT against 2700050F09Rik,1.03 (active)
20,GCAUCCUACGCAUUAAAUCTT against Olfr146,-0.12
21,GCCCUAGAACUUUUGAAUUTT against Dhx15,-1.01
22,GGUUGACACAGAUGAAGAGTT against Rdh9,-0.356
